This is a sample that favours compounds with a hit; in the whole collection about 19% have one here.
DT40 TDP1 no CPT: qHTS for Inhibitors of human tyrosyl-DNA phosphodiesterase 1 (TDP1): qHTS in cells in absence of CPT; DT40 Tdp1-/- hTDP1 cells, no CPT, ATP luminescence, 48 h; Potency, µM (series often up to 46.2 µM), inactives show at the top dose activity change, negative = growth inhibition, usual class: inhibitors; hit rate 15% among 420,000; AID 686978, 2013; further: nearly all actives have a fitted effect of over 55% in size
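Readout: luminescence from CellTiter-Glo after 30 min in the dark at RT. Cells: DT40 Tdp1-/- with stable hTDP1, 400/well. Exposure: compounds alone, ≥48 hr, 37 °C.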
RORg inh: qHTS for inhibitors of ROR gamma transcriptional activity | Nuclear receptor ROR-gamma (Mus musculus), P51450 | hit rate 5.4% among 310,000 | Potency, µM (highest dose often 53.6 µM), inactives show top-dose activity change, negative = inhibition, actives largely listed as inhibitors | Drosophila S2 Gal4-RORgamma UAS-luciferase reporter, 20 h; further: nearly all actives have a fitted effect of over 60% in size
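ROR gamma transcriptional activity was tracked as Gal4-UAS luciferase output in stably transfected Drosophila Schneider cells, with compound added 1 hr before 700 uM copper sulfate induction and a 20 hr ambient-temperature incubation.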
Gal4-VP16 FLuc: VP16 counterscreen qHTS for inhibitors of ROR gamma transcriptional activity | Potency, µM (series often up to 53.6 µM), for inactives: at the top dose activity, negative = inhibition, actives largely listed as inhibitors | AID 2546, 2010 | Drosophila S2 Gal4-VP16 UAS-luciferase, luminescence, 20 h | hit rate 3.5% among 310,000;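 further: Gal4-VP16 expression switched on by copper sulfate through the metallothionein promoter; nearly all actives have a fitted effect of over 50% in size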
TDP1 cell CPT: qHTS for Inhibitors of human tyrosyl-DNA phosphodiesterase 1 (TDP1): qHTS in cells in presence of CPT; chicken DT40 Tdp1-/-;hTDP1 cells + 20 nM CPT, ATP luminescence, 48 h; Potency, µM (doses to about 46.2 µM), without a hit: at the top dose activity change, negative = growth inhibition, most hits filed as inhibitors; hit rate 12% among 420,000; further: nearly all actives have a fitted effect of over 55% in size
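Cell growth measured by CellTiter-Glo luminescence after a minimum 48 h, 37 C compound exposure with 20 nM CPT in Tdp1-knockout DT40 cells stably expressing hTDP1, seeded 400/well; qHTS titration format.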
TDP1 block: qHTS Assay for Inhibitors of Tyrosyl-DNA Phosphodiesterase (TDP1). recombinant TDP1, AlphaScreen DNA substrate cleavage. Potency, µM (highest dose often 130 µM), inactives show top-dose activity change, negative = inhibition, usual class: inhibitors. hit rate 0.28% among 350,000; further: nearly all actives have a fitted effect of over 40% in size
Target sequence (Q9NUW8 whole entry, looked up): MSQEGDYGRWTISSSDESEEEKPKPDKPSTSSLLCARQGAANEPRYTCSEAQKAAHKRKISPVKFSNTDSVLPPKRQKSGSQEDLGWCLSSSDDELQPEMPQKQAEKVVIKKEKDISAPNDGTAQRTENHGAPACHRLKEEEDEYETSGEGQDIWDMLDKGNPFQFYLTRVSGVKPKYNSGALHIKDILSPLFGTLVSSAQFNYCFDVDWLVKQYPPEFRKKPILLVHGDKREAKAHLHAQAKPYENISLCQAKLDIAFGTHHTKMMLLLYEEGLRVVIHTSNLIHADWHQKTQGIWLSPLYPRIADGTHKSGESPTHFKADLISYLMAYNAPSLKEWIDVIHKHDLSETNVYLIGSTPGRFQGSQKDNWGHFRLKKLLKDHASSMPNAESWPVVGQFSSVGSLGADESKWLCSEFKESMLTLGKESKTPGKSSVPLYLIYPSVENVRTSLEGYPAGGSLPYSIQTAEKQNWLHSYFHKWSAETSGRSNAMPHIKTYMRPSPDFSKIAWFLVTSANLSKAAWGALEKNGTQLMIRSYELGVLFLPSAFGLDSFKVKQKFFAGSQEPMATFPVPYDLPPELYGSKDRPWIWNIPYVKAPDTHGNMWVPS
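Compounds were preincubated with Tdp1 (1 nM final) for 15 min at room temperature before substrate (15 nM final) started a 5 min reaction; beads (10 ug/ml final) were then added for 10 min before AlphaScreen detection.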
Starred values were filed as active, the others as inactive; ? = inconclusive; · = no result shown; [ ] = dose if it differs, or a comment. The call rests on the fitted dose curve; in most records, active means well fitted curve in the direction sought with a large enough effect; inconclusive means small, poorly fitted or top-dose-only effect, or another doubt; inactive means no such curve, though single readings can be large; an effect the other way counts as inactive or inconclusive. On the % scale 0 is the no-effect control and ±100 the full control effect; potency means the concentration at half of the fitted maximal effect.

SMILES | DT40 TDP1 no CPT | RORg inh | Gal4-VP16 FLuc | TDP1 cell CPT | TDP1 block
COCCNc1oc(-c2ccc(COc3ccc(OC)cc3)o2)nc1C#N | ? | · | · | -26% | 5%
CC(C)NC(=O)C1(C)CSCC(=O)N1Cc1cccc(C(F)(F)F)c1 (centres undefined) | 2% | · | · | -3% | ·
CC1(C(=O)Nc2ccc(Cl)c(Cl)c2)CCN1C(=O)CC1CCCC1 (centres undefined) | ? | · | · | 26µM* | ·
Cc1ccc(C(=O)N2CCN3C(=O)c4ccccc4C23c2ccccc2)cc1 (centres undefined) | -2% | ? | -4% | 4% | ·
CCOc1ccccc1NC(=S)NNS(=O)(=O)c1c(C)cc(C)cc1C | -13% | 10µM* | 14µM* | -10% | 4%
COc1ccccc1OCC(=O)NCC1(N2CCOCC2)CCCCC1 | -56% | · | · | ? | 4%
N=c1ccn(Cc2c(Cl)cccc2Cl)cc1 | 0.65µM* | ? | 10µM* | 1.3µM* | 6%
O=C(c1ccccc1Oc1ccccc1)N1CCN(c2ccccc2F)CC1 | 16µM* | 2% | 4% | 18µM* | -4%
COc1ccccc1OC(C)C(=O)Nc1ccccc1C(=O)NCC1CCCO1 (centres undefined) | -22% | -6% | 0% | -1% | 4%
Cc1ccc(NCC(O)C(O)C(O)CO)c(N=Nc2ccccc2)c1C (centres undefined) | -13% | 37% | -6% | 1% | ·
CCN(CC)C(=O)Oc1cc(=O)n2c3c(cccc13)CCC2 | 3% | 43% | 0% | ? | 4%
Cc1cccc(N2CC(C(=O)Nc3ccc(S(=O)(=O)N4CCOCC4)cc3)CC2=O)c1C (centres undefined) | 2% | 2% | -3% | -22% | ·
CCNc1nc(-c2cc(C)n(Cc3ccco3)c2C)cs1 | ? | -15% | -7% | ? | 5%
CNc1cnc(-c2ccc(C(=O)N3CCOCC3)cc2)cn1 | -5% | · | · | ? | ·
Nc1nc(N)nc(-c2cccc(Cl)c2)n1 | -4% | · | · | ? | 0%
Nc1nnc(SCc2cccnc2)s1 | -4% | -2% | -11% | -19% | 8%
O=C(N/N=C/c1ccc2c(c1)OCO2)c1cc(-c2ccco2)nc2ccccc12 | 7.3µM* | · | · | 9.2µM* | -15%
Cc1ccc(C)c(N2CCN(c3ccc4cc(S(=O)(=O)N5CCCCC5)ccc4n3)CC2)c1 | ? | -12% | -7% | ? | -4%
CSc1cccc(NC(=O)CNS(=O)(=O)c2ccccc2)c1 | 16% | -9% | -7% | -13% | 3%
O=C(O)Cn1nnc(-c2ccc(OCc3ccccc3Cl)cc2)n1 | 3% | 18% | -2% | 11% | ·
CCn1c(SCc2ccccc2)nnc1C1CCCCC1 | ? | ? | ? | ? | -3%
O=C(C1CC1)N(CCc1ccccc1)Cc1nc2ccccc2c(=O)[nH]1 | -29% | ? | -27% | ? | 5%
COc1ccc(C(=O)N2N=C(c3ccccc3)CC2(O)C(F)(F)F)cc1 (centres undefined) | -16% | 16µM* | 7%[10 µM] | -82% | 3%
CCCNC(=O)C1(C)CCN(CCC(=O)c2ccc(Br)cc2)C1 (centres undefined) | 3.3µM* | · | · | 2.6µM* | ·
COCCN(CCOC)S(=O)(=O)c1ccc(C(=O)Nc2nnc(C3CC3)o2)cc1 | -8% | 4.5µM* | 3.5µM* | -5% | 7%
SMILES | DT40 TDP1 no CPT | RORg inh | Gal4-VP16 FLuc | TDP1 cell CPT | TDP1 block
Cc1cccc(N(Cc2ccccc2)C(=O)C2CCN(C(=O)c3ccccc3C)CC2)c1 | 5.8µM* | · | · | 12µM* | 3%
Cc1ccc(Nc2nc(OC(C(F)(F)F)C(F)(F)F)nc(N3CCOCC3)n2)cc1 | 15µM* | -36% | -12% | ? | -2%
Cc1nc2ccccc2oc1=O | · | -4% | -3% | · | 6%
Oc1ccccc1-c1cc(-c2ccc(F)cc2)n[nH]1 | 15µM* | ? | -80% | ? | ·
COc1ccc(C23CC4CC(CC(C4)C2)C3)cc1C(=O)NCCN(C)C | 8.2µM* | ? | ? | 21µM* | ·
CCOc1ccc(N2C(=O)CC(Sc3nccc(C)n3)C2=O)cc1 (centres undefined) | ? | 6%[0.365 µM] | · | ? | 6%
Cc1cc(N2CCN(Cc3cn(C)nc3-c3cccc(Cl)c3)CC2)cc(C)n1 | 5.8µM* | -23% | -3% | 5.2µM* | 3%
CC(=O)NNC(=S)NC(=O)C(c1ccccc1)c1ccccc1 | 16µM* | ? | 3% | 8.2µM* | 5%
CCN(CC)c1ccc(S(=O)(=O)N2CCOCC2)cc1NC(=O)CNCc1ccccc1 | 21µM* | 2% | 3% | ? | 4%
Cc1cccc(CCNC(=O)Cn2ncc3c([nH]c4ccccc43)c2=O)c1 | 19% | -14% | 0% | -15% | 1%
OC(c1ccccc1)(c1ccccc1)C1CCN(C(=S)NC2CCCC2)CC1 | ? | 20µM* | 18%[10 µM] | ? | 0%
CN1C2CCC1CC(OC(c1ccccc1)c1ccccc1)C2 (centres undefined) | -36% | ? | -12% | ? | -6%[56.1 µM]
O=C(c1ccco1)N1CCN(c2ncnc3c2oc2ccccc23)CC1 | 13µM* | ? | -8%[0.365 µM] | 21µM* | 3%
Cc1cccc(C2CC(c3ccc(Br)cc3)Nc3nc(N)nn32)c1 (centres undefined) | 23µM* | -4% | 5% | 21µM* | 5%
Cc1ccc(CN2C(=O)C(Cc3ccccc3)Nc3ncnc(N4CCCCC4)c32)cc1 (centres undefined) | ? | · | · | 18µM* | 5%
COc1ccc(-n2nc(C(=O)Nc3ccc(Cl)cn3)c3c4ccccc4n(C)c3c2=O)cc1 | 1% | · | · | -3% | 0%
CCN1CCN(c2ccc(S(=O)(=O)N3CCCCC3)cc2NC(=O)COc2ccc(F)cc2Cl)CC1 | ? | ? | -19% | 21µM* | 6%
CCS(=O)(=O)c1ccccc1C(=O)Nc1ccc(-c2nc3ccccc3s2)cc1 | 15µM* | · | · | ? | 3%
CCOC(=O)/C=C(C)\C=C\c1c[nH]c2ccccc12 | 29µM* | 25% | -13% | -6% | 6%
CCOc1ccc(S(=O)(=O)N2CCN=C2c2ccccc2)c(C)c1C | 23µM* | ? | -1% | 16µM* | 2%

High-throughput results deposited in PubChem by National Center for Advancing Translational Sciences (NCATS).
